# Assay results as given in the supplement of paper PMC12632987.
# In all, about 2,300 sequences were measured (“median log2 fold change of GCK-ALFA target abundance (FLAG IP / Myc IP barcode read proportion)”: median about 0.095, lowest 2% from about -0.47 on). Many of the other results were omitted from the sample, so the lowest values are more common in it than they were.
# B1: LC3A_3_1520 (protein)
# chain: MEEIEKEIIKLLKEAGASEETIEKAKELLKLLRERGYLNAMKTLLEELKELKDAPVETIEAFVKDVLELVKTEDLSEEELSKRIKELATIAKNDAEIEEL
# B2: LC3A_6_2066 (protein)
# chain: KLYKITIDILLKSEKPEEALKVAKEIAEEIRKFAEEINKEYNGAVKKLEIKIEEIDGEVFLTIEIVAEEKAVNEIIDKVDEIVEENKEYVAASMISVEEL
# B3: LC3A_28_724 (protein)
# chain: NRLEASIAAALARARALAAAGESDVIEITIPGDATEEDIERVIEALEEIAAITADLPRTDIVINVEGGVKQEHIDRLADAAEAIEARYPNVTVIIALDEE
# B4: LC3A_55_2007 (protein)
# chain: MEVFIFITENAETGEILALEVEVDSDPERLLEALRAAGEELAAELFRLANGRRLDEEEMAEIKARYSPEEVRAAVEALIAVLESLPDVKVSVLIELEEEE
# B5: LC3A_13_341 (protein)
# chain: TVTLEVETAEELRERGFAALAAHPGETIRITVTVRDEEEAEAIAEVLAELVRAAAEAGSDLEITIRGPRDLVLYVALEVGSEAYEHIDKVTVTITEEVVE
# B6: LC3A_147_449 (protein)
# chain: MLYEITVDALFKNDPALAEEVAEQLKAIAEKHGGEVEVEFEEEQVSPTTTEYFLNVTITFEDKAKAQAAETEIAALLDETAAKHPDKFLGAILSFEEVEP
# B7: LC3A_3_1611 (protein)
# chain: MEELIERELERLREAGFSPEVLEEARKVLEALAEKGYRRAIEKLTEELLKLKDVDPELVIEALREILRIVTEEDLSEEEVIEEIEREFRVVRLESEIIEL
# B8: LC3A_free_8_2519 (protein)
# chain: KSKAFAQRVVAILEELEKEIVKLLKEKGASRLDILEAELLIGSIIAEVISLQDKSPEEIIKAVKEGLKELVEELEKYKEEVKKLAEEALKKIEAAKKELE
# B9: LC3A_3_1395 (protein)
# chain: FEEIRKETIEYLKKAGKSEEVIKAAEEALELLEKRGYLEAAKTFLEELKKMKDVSDELLLWFLNEVINYLKTNDDDEETVIKKIKEFATIVKNESEIEEL
# B10: LC3A_147_483 (protein)
# chain: MRIDIDALIKGEETVEEFIERLEEKKEELEEEGVEVELEIEVEEVEEGVYYLKVTVTIKAETKEKEKEAADKIIDTIEEFEEENKDKVLGVLISVEEIEE
# B11: LC3A_28_1260 (protein)
# chain: SELEKNIEAAIAEVKEAVAKGEEAVVTIKVPAGITEEEVEKVIETMEKIAELGKSLPSVTIIVDVEKGVKQEHIDKLVDKGEELEKKYPNLTVIFALEEE
# B12: LC3A_45_1982 (protein)
# chain: MWEATIDLLVPRELAEEAYAILKEAGAELVARHGDDLKVDWDALDASYEASRDEEEVYLRLNIYHPDKQVALDSAVEIVDRLEERLGRKVAAIISVKEVP
# B13: LC3A_23_600 (protein)
# chain: MVTVEADHVVKNDPELAEEKTKKLLEEIKKILEKNKDYIKDYKIEVEFYTDEDGNTVVRITVTVKVKDDPEKAQEIANELISAFDEILPDAVIAYDVEED
# B14: LC3A_28_836 (protein)
# chain: SFAEEEIKKAKKALEKAKETKEDVVVEVVIKSTMTPEEAQYIMDELEKEVSKLPKDVKVSIVFLAEEPVDPEVLQTIADGGDEIEEKYPNVTVIIALPEE
# B15: LC3A_28_985 (protein)
# chain: SAMEERLAAALAEAKAAAAAGEATVITIEVPSTATEEDIEKAVAALKEIGEILKGVKGSAIVVDLESGVPEEHIRKLADAGEEVEKANPDVSVIFALDED
# B16: LC3A_141_362 (protein)
# chain: AVKKKTYTYTATTYDEALKVAEEIGKEIKKFMEETGAEEVKVTVTITSYNEKTGEVTTETDTYTVTKENLDLFIEGLEIDLLSAFDKGADKIVVKVTIET
# B17: LC3A_28_758 (protein)
# chain: MDVAEIVAAAIAEAKAAAAAGEEAVIRIRVPAGATQEDIDKVIAGLEEIAEIRKDMKSTSIVIDIEAGVSQENIDKLIDAGEAIEKKYPNITVIFALDED
# B18: LC3A_59_2012 (protein)
# chain: REEVREWVEKIYEAYDDVEKFYELVKKAYEELKKKYSDEELLKLVKEEVERLIKEGKDPRKMKAIYESFKAVIEIKDEEKQKEEIRLIILESEIEEIDEE
# B19: LC3A_3_1808 (protein)
# chain: MEERLEEVIKLLKEAGHSEETIKAFLEAAEALKEKGYEEALETLLELARELVDLPSELLLEMFEDVLELVETSDDSEEEITERIREIASTYRHEAEIEEL
# B20: LC3A_132_320 (protein)
# chain: MEEKARRIREEILRLIEEAEENIDDLEKVEELVEEIRELARRAEEELTPEQVAEIFEEAAEKADEVSLKADEEGKEDVALLMDGLSVELAALSIRAEEKI
# B21: LC3A_free_2_2172 (protein)
# chain: MKYRVIIDALGKPEGIAKLVKTLVDLGIEVEVTTEDGTKMTATKETVEEVVKYLLSKKEEIYVELEAVTDKEKADKALDELEKVAEETGISYIVSIEELE
# B22: LC3A_28_689 (protein)
# chain: NYIEELKKKAEEILEEAAAKGEEAYIEIDFERPITPEEVEEIMDKLEEYIKKYKLKKVNIVINILSENQSQETIDTIMDKAEELEKRIPNVTVIIALPEN
# B23: LC3A_3_1500 (protein)
# chain: LEEAVERLLEALREAGVSEADIAEARELLEKAREYLTEESIEAITETVRRLAHLPPRLVAAAVLTLLETILEKKLNDEEVKEKAELLAETAESFAESDER
# B24: LC3A_28_698 (protein)
# chain: SRVDEDIERARKIAEEAIAKGEDALIELTIRPDTTAEDVDRILATIRELAEKMSKTGKLYVVVDVESGVDQANIDRIADELDKLMEEIPNLTAVIALDED
# B25: LC3A_141_369 (protein)
# chain: KTVTLKLELKNSSLDEVIEKMEELEEEVLKAYEELGGGKVKVTVTLTFKNSKTGETTVIKEEFEADKEELEMLLEGVLIEAASYRLTENADITVTVTLEA
# B26: LC3A_28_725 (protein)
# chain: NELEESIEKALKKAKELAEKGKSDVIEITIPGNATQEDIEKVIKALEEIAEIVKDLESVSIVIDVEGGVKQEHIDKLADKAEEIEKKYPNVTVIIALDED
# B27: LC3A_free_0_2099 (protein)
# chain: MTTVVEVLGIIDNENDKEAAEAIAEELKKLGKKLSEEKGWKVTVELKKVNGSYVITVTIEGKGMSIEEGLEIADEIADKIERLAKEHGVEVTIYTSVYEE
# B28: LC3A_28_943 (protein)
# chain: MSIEEDIEAALKEAKEAKKKGEPAVITITVKGTATQEEVDAVIKTIKEIAELLKDIKGSAIIVDIEAGVAQEHVDALMDTLDEIEKKYPNINAIAALDED
# B29: LC3A_28_944 (protein)
# chain: MTIEEEIEKALKEAKEAKAKKEPAVITITVKGDATEEEIEKVIETIKEIAELLKDIKGSAIIVDVEKGVKEEHINKLLDTLDEIEKKYPNISAIMALDED
# B30: LC3A_3_1778 (protein)
# chain: ADELIEELLEALREAGKSEETIEAAREVAERLRERGFDEALETFVREMRRLLDVPDDILLDMLEEVLELLETEDLSEEEVIERIEELARLARAEAEIEEL
# B31: LC3A_132_258 (protein)
# chain: SEEKKEEFLEKFKELIDKIVEALQAGQDPSPYLKELDELAEEAAEELSLEELEELVEEAEKYARERFAERLDPNDPEARRTLLIVEMILDSALIESELRA
# B32: LC3A_132_256 (protein)
# chain: SEELYERFLEEAKELIDKIVDALKAGKDPSPYIKELDELAEEAAEKLSLEELERLVEEAEEYAEERFAERLDPNDPEARRALDIVEMILDSALIEAELRA
# B33: LC3A_28_714 (protein)
# chain: SPLEESIKKALEEAKEAAKKGEEAVIEIKVEGEITEEETEKVQKAIEEIAEITKDLKSTTIIVDVDGKVPQEHINKILDKGEEVEKKYPNVTVIFALDEN
# B34: LC3A_free_0_2103 (protein)
# chain: SVTVVEVVAISKEKWSEEKAKKLKEAAEKLAKELEEKYGMETEVKLEEIDGRQVLTIKAKKEGMSIDEGLEIADYIADHLEEKAKELGVEVEIYESVYEE
# B35: LC3A_3_1781 (protein)
# chain: AEARIAELLAALEAAGASPETIAAVRAAAEALRARGYEEALATFVEEMRRLLGLPDEIRLAFAQEVLRLIEENDLSEEELTEEIRRLARLARLEAEIEEL
# B36: LC3A_free_8_2489 (protein)
# chain: KSQELANLASDLLDELEEEVEKKAKELGASELDILDLSLLIGSTIAEAYSLSDESPEKIIEAVREGLEELIERAKEISEELAKKVKELSEKILKELEEKA
# B37: LC3A_3_1366 (protein)
# chain: MEEKIEELLEYLKKEGKSEETLEAVRKTLEALIEKGYEEAAETFIELMKKLSHLPDELLLDFAKEVLEKVENEDLSEEELIEFIKEEAKIAENEAEIIEL
# B38: LC3A_28_772 (protein)
# chain: MDIKENAAKAIAEAKAAAAAGEEAVIEIKVPDGATEEDIEIVIKALEEIAEITKDMKSISVVIDVDGGVKQEHLDKLAKAAEEIEEKYPNVTVIIALDEN
# B39: LC3A_free_39_2201 (protein)
# chain: SEEEFEKYKEELLKLAEKEGEEALKEAKELLKEIEGNVNLAKTVLEEVKRAVEEGADVLELLKELLKLVKELKKEGKSEEEIIKEMKAKADVIINLIPID
# B40: LC3A_28_1312 (protein)
# chain: SKLKKQFEEAIKEVEAAAAAGEPVVVTIDITAEEAEKELEEILKLLEELAKVASKAPGATIIIDVDEDVKPENLKKIAEKAEELEKKYPNVTVIIAIEDK
# B41: LC3A_127_171 (protein)
# chain: ELEELLEEALEVAEELSELLEEEDYDFEEIEELTRELLELAKKILELDPRAEDALETAEEMLELLEEMKEADEAEQKELKEHLLMLTEGLIIELLGLQLK
# B42: LC3A_free_39_2287 (protein)
# chain: SEEELEEAVERLEELLEEIEGVSEEEKEIILEAARESLEMAKAILEALEELRRLGGDVAEAAREIAALIRELRAAGASLEERTAAVIEKARDLVNLIPID
# B43: LC3A_132_291 (protein)
# chain: QQEKAEELKKEIKEIVEEMKENIDDEEKVRKLLEELEKLMKRAEKELSPELLAEVFEELSELLEELSEEFDEAGKEDLALEADSLAIEAASLALRAKEKI
# B44: LC3A_127_206 (protein)
# chain: KEKELLKKAEKLAEKAEEAVDKIPKEGEKAREEAIKLLEELAKLLKQIPSLKEALEDTEQAIKLLKETAKLSPAEREETIEQISQIISGILIEIESELLK
# B45: LC3A_free_46_2354 (protein)
# chain: VEAKIEVDLLHEDEEVLKKAVEAIKEAAKKIAKKYGLKVEIKEKIEKLPDGSYFAEIEITLKGEDKETLEKAVNELINEIDEIAKKYDVAAIISYEIIEK
# Target: MAP1LC3A, Q9H492
# Test: median log2 fold change of GCK-ALFA target abundance (FLAG IP / Myc IP barcode read proportion) (log2 ratio); each designed protein is fused to an ALFA-tag nanobody in HEK293 cells to bring the named protein to FLAG-tagged glucokinase (GCK); Myc marks an untargeted standard; higher = target protein stabilised (more abundant)
# Conditions: target protein: 3xFLAG-MCP-GCK-ALFA reporter; HEK293 landing pad (RPLP)
# Summary of the method: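 An ALFA-nanobody-fused binder library was recombined into HEK293 landing-pad cells and induced with 2 μg mL^−1 doxycycline. Cells were transfected with a plasmid expressing a FLAG-tagged target and a Myc-tagged standard. After 48 h, lysates underwent anti-FLAG and anti-Myc immunoprecipitation, and circular RNA barcodes were reverse transcribed, amplified and sequenced. Target abundance is the per-binder median log2 ratio of FLAG to Myc barcode read proportions. Barcodes needed ≥10^−7 proportion in both replicates, binders ≥3 barcodes per replicate, and a 10^−6 pseudocount was added; the two replicates were pooled.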
row,Binder,median log2 fold change
1,B1,0.547
2,B2,-0.173
3,B3,0.154
4,B4,0.119
5,B5,0.0625
6,B6,-0.603
7,B7,0.132
8,B8,-0.243
9,B9,0.436
10,B10,-0.904
11,B11,-0.13
12,B12,0.0214
13,B13,-0.566
14,B14,0.111
15,B15,-0.274
16,B16,-0.96
17,B17,0.124
18,B18,0.156
19,B19,0.0777
20,B20,0.104
21,B21,-8.53e-05
22,B22,-0.0908
23,B23,0.0772

row,Binder,median log2 fold change
1,B24,-0.304
2,B25,-0.618
3,B26,0.164
4,B27,-0.379
5,B28,-0.355
6,B29,-0.897
7,B30,-0.0575
8,B31,-0.582
9,B32,-0.217
10,B33,0.219
11,B34,0.15
12,B35,0.24
13,B36,0.0352
14,B37,0.0931
15,B38,0.202
16,B39,0.451
17,B40,-0.0764
18,B41,-0.77
19,B42,0.257
20,B43,-0.27
21,B44,0.148
22,B45,-1.38e-07
